We go through 14 molecules from PubChem BioAssay.

A short description of assay [1]: compound effects on lung adenocarcinoma cell viability – A549, calcein-AM fluorescence, 48 h, basal, profiling panel (AID 1162). To be noted: higher = more signal.
Assay [2] in a line: compound effects on differentiated 3T3-L1 adipocyte viability – cell-based, 3T3-L1 adipocytes, calcein-AM fluorescence, 48 h, basal, profiling panel (AID 1163). To be noted: 3T3-L1 adipocytes viability, higher = more signal.
Assay [3] in a line: compound effects on hepatocellular carcinoma cell viability – HepG2, calcein-AM fluorescence, 48 h, basal, profiling panel (AID 1164). To be noted: higher = more signal.
Assay [4] can be described thus: compound effects on multiple myeloma cell viability – MM1S, calcein-AM fluorescence, 48 h, basal, profiling panel (AID 1165).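 Note: viability of MM1S multiple myeloma cells under basal unstimulated conditions.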 Particulars: higher = more signal.
Assay [5] in a line: calcein-AM signal in unstimulated myeloma cells – cell-based, calcein-AM fluorescence, 48 h, PK04 Diversity Set, profiling panel (AID 1166).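 Note: cells grown under basal conditions without added stimulus.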 Particulars: RPMI8226 myeloma viability, higher = more signal.
Assay [6] can be described thus: JC-1 mitochondrial signal, unstimulated HepG2 cells – cell-based, JC-1 fluorescence, 24 h, 100 nL compound, profiling panel (AID 1167). To be noted: HepG2 mitochondrial potential, higher = more signal.
Assay [7] can be described thus: JC-1 mitochondrial signal, unstimulated adipocytes – cell-based, JC-1 fluorescence, 3T3-L1 adipocytes, 24 h, 100 nL compound, profiling panel (AID 1168). Particulars: JC-1 mitochondrial fluorescence, higher = more signal, called active from +8 up or from −8 down.
The nature of assay [8]: JC-1 mitochondrial signal, unstimulated myeloma cells – cell-based, JC-1 fluorescence, RPMI8226, 24 h, 100 nL compound, profiling panel (AID 1169). To be noted: JC-1 mitochondrial potential fluorescence, higher = more signal.
The nature of assay [9]: JC-1 mitochondrial signal, unstimulated MM1S myeloma – cell-based, JC-1 fluorescence, 24 h, 100 nL compound, profiling panel (AID 1170). Particulars: MM1S mitochondrial potential, higher = more signal.
Assay [10] can be described thus: resazurin metabolic signal in A549 cells – cell-based, resazurin fluorescence, 24 h, PK04 Diversity Set, profiling panel (AID 1171). Particulars: A549 viability, higher = more signal, called active from +8 up or from −8 down. For orientation: Resazurin is reduced to fluorescent resorufin, in cell work by metabolically active cells.

SMILES strings stand for the structures. Calls of active or inactive are those of the source.
Note: test concentration not given here.

Consider `COc1ccc([Si](C)(C)[C@@H]2[C@@H](CC(=O)N3CCC[C@H]3CO)O[C@]3(C(=O)N(Cc4cccc(N5CCC5=O)c4)c4ccccc43)[C@H]2C)cc1`, for which the z-score is -0.208 in assay [1]; -1.34 in assay [2]; -4.16 in [3]; -2.71 in assay [4]; -4.33 in assay [5]; -0.729 in [6]. The z-score in [7] was 0.999 (inactive); in assay [8], -1; in [9] it was -2.19; in assay [10], -1.39 (inactive).

Turning to `CO[C@H]1COC(=O)[C@@H]2CCCN2C(=O)CC=C[C@@H](C)[C@H](OC)COC(=O)CC=C[C@@H]1C`, the z-score is 0.346 in assay [1]; 1.04 in assay [2]; 1.01 in assay [3]; 0.292 in assay [4]; 0.84 in [5]; 1.23 in [6]. For the same molecule, the z-score is 0.252 (inactive) in [7], -1.13 in assay [8], 1.16 in [9] and 0.287 (inactive) in [10].

Turning to `O=C(NN=C1C[C@@H](O)[C@@H](O)[C@@H]2[C@@H]3C(=O)N(c4cccc(Oc5ccccc5)c4)C(=O)[C@@H]3CC[C@@H]12)OCc1ccccc1`, the z-score in [1] was 0.359; in [2], 0.51; in assay [3], -0.492; in assay [4], -0.0408; in assay [5] it was -0.238; in assay [6], -0.659. Moreover, the z-score is -0.0191 (inactive) in [7], 0.682 in assay [8], 0.615 in assay [9] and 0.413 (inactive) in [10].

Take `CN1C(=O)C2C=CC(C(O)c3ccc(Br)cc3)N(N(c3ccccc3)c3ccccc3)C2C1=O` (stereo not given): the z-score in assay [1] was 1.78; in [2], -0.658; in [3] it was 1.37; in assay [4], 0.0222; in assay [5], -0.574; in assay [6], 0.232. For the same molecule, the z-score in [7] was -1.07 (inactive); in assay [8], 0.343; in assay [9], -0.654; in assay [10] it was -0.335 (inactive).

With `CC(C)[Si]1(C(C)C)O[C@@H](c2ccccc2)c2cc(C3CC3)nc(-c3ccccc3)c21`, the z-score in assay [1] is -0.447; in assay [2], -0.483; in assay [3] it was -0.244; in assay [4] it was -2.2; in assay [5], -1.35; in assay [6] it was -1.8. The z-score in [7] was -0.092 (inactive); in [8], -0.781; in assay [9], -0.192; in assay [10] it was 1.44 (inactive).

Regarding `C[C@@H]1C=CCC(=O)OC[C@H](C)C(=O)N2CCC[C@H]2C(=O)OC1`, the z-score in assay [1] was -0.581; in assay [2], 0.0764; in assay [3], -0.492; in [4], 0.13; in assay [5], -0.665; in assay [6] it was -0.248. Also, the z-score is -1.27 (inactive) in assay [7], 0.363 in assay [8], -0.583 in assay [9] and -0.0059 (inactive) in assay [10].

For the molecule `Cc1ccc(C2CC=C(C(=O)O)CN2S(=O)(=O)c2ccc(C)cc2)cc1` (stereo not given), the z-score in assay [1] is -0.789; in [2], 0.171; in [3] it was -1.04; in assay [4], -1.07; in assay [5], -1.65; in assay [6], -0.0791. Further, the z-score in [7] is -0.516 (inactive); in [8] it was -0.187; in assay [9] it was -0.296; in [10], -0.716 (inactive).

Consider `COC(=O)C1=C(C)N(Cc2ccccc2)[C@]23O[C@](C(=O)OC)(C(=O)N2[C@@H]1c1ccccc1)[C@H]1CCOC(=O)[C@H]13`, for which the z-score was 0.589 in assay [1]; 0.109 in assay [2]; -0.21 in assay [3]; 0.0449 in assay [4]; -0.808 in [5]; 0.74 in assay [6]. The z-score in assay [7] is 0.642 (inactive); in assay [8], -0.139; in assay [9], -0.0135; in assay [10], 0.516 (inactive).

With `CCOC(=O)NN=C1C[C@@H](O)[C@@H](O)[C@@H]2[C@@H]3C(=O)N(C[C@@H]4CCCO4)C(=O)[C@@H]3CC[C@@H]12`, the z-score is 0.0693 in [1]; -0.637 in assay [2]; 0.473 in [3]; 0.157 in assay [4]; 0.549 in assay [5]; 1.06 in [6]. Also, the z-score is 0.491 (inactive) in assay [7], 0.248 in assay [8], -0.895 in [9] and -0.175 (inactive) in [10].

Regarding `CN(C)c1ccc(C(O)C2C=CC3C(=O)N(c4ccccc4)C(=O)C3N2Nc2ccccc2F)cc1` (stereo not given), the z-score in assay [1] was -0.225; in assay [2], -0.528; in assay [3] it was -0.799; in assay [4], -0.343; in [5], -1.18; in assay [6] it was -2.24. The z-score in assay [7] was -1.08 (inactive); in assay [8], 0.109; in [9], -0.0359; in assay [10], -0.416 (inactive).

Regarding `CCc1cc2c(nc1CC)CCN(CCC(C)=NO[C@@H](C)c1cc(-c3c(C)cc(C)cc3C)no1)C2`, the z-score in [1] is 1.9; in [2] it was 0.704; in assay [3], 1.48; in assay [4] it was -2.96; in assay [5] it was -1.59; in [6], 5.47. The z-score in assay [7] is 0.0344 (inactive); in [8] it was 0.0876; in assay [9] it was -0.769; in assay [10] it was 0.323 (inactive).

`COc1ccc(CCNC(=O)[C@@H]2c3ccccc3C(=O)N(c3ccc(C)cn3)[C@H]2c2ccc(CO)cc2)cc1`: the z-score was -0.174 in [1]; 0.821 in [2]; -0.513 in [3]; -0.243 in assay [4]; -0.194 in [5]; -0.814 in [6]. Besides, the z-score in assay [7] is -0.195 (inactive); in [8], 0.671; in [9], 0.634; in assay [10] it was 0.689 (inactive).

As for `C=CC[C@@H]1C=C[C@H](ON=C(C)CCN2CCc3nc(CC)c(CC)cc3C2)[C@@H](CO)O1`, the z-score was 1.36 in [1]; 1.06 in assay [2]; -1.47 in assay [3]; -0.727 in assay [4]; 0.121 in assay [5]; 3.09 in [6]. Moreover, the z-score was -1.31 (inactive) in assay [7], 0.0868 in assay [8], -0.587 in assay [9] and 0.097 (inactive) in [10].

Take `CC[C@@H](c1ccccc1)n1c(=O)n2n(c1=O)[C@H]1[C@H](O)[C@@H]3O[C@@H]3C(=NOCC=C(C)CCC=C(C)C)[C@H]1CC2`: the z-score in [1] was -0.821; in assay [2] it was 0.722; in assay [3] it was -1.48; in [4] it was -3.08; in [5] it was -3.74; in [6], -2.4. Also, the z-score was 0.151 (inactive) in assay [7], -0.829 in assay [8], 0.198 in assay [9] and -0.0334 (inactive) in assay [10].
